Data: PubChem BioAssay (NCI)
The panel holds about 83,000 compounds, 20% with a hit somewhere; the sample as a whole holds those more often.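 Each cell line was grown in a 96-well plate and treated with one concentration of compound for 48 hours. Values below 10 were considered active.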 Values without a mark were called inactive. Active and inactive are the calls of the source.

Key:
Assay in all cases: NCI-60 one-dose screen, 48 h (100 = growth as untreated, 0 = no growth, -100 = all killed)
Settings in all cases: 10 µM unless noted
HT29 colon = test system: HT29 colon
SNB-75 CNS = test system: SNB-75 CNS
SNB-19 CNS = test system: SNB-19 CNS
U251 CNS = test system: U251 CNS
PC-3 prostate = test system: PC-3 prostate
SK-MEL-5 melanoma = test system: SK-MEL-5 melanoma
UACC-62 melanoma = test system: UACC-62 melanoma
LOX IMVI melanoma = test system: LOX IMVI melanoma
SK-MEL-28 melanoma = test system: SK-MEL-28 melanoma
SK-MEL-2 melanoma = test system: SK-MEL-2 melanoma
EKVX NSCLC = test system: EKVX NSCLC
SN12C renal = test system: SN12C renal
UO-31 renal = test system: UO-31 renal
TK-10 renal = test system: TK-10 renal
ACHN renal = test system: ACHN renal
A498 renal = test system: A498 renal
CCRF-CEM leukemia = test system: CCRF-CEM leukemia
MOLT-4 leukemia = test system: MOLT-4 leukemia
SR leukemia = test system: SR leukemia
CAKI-1 renal = test system: CAKI-1 renal

SMILES	growth (HT29 colon)	growth (SNB-75 CNS) [%]	growth (SNB-19 CNS) [%]	growth (U251 CNS)	growth (PC-3 prostate) [%]	growth (SK-MEL-5 melanoma) [%]	growth (UACC-62 melanoma) [%]	growth (LOX IMVI melanoma)	growth (SK-MEL-28 melanoma) [%]	growth (SK-MEL-2 melanoma)	growth (EKVX NSCLC) [%]	growth (SN12C renal) [%]	growth (UO-31 renal)	growth (TK-10 renal) [%]	growth (ACHN renal)	growth (A498 renal)	growth (CCRF-CEM leukemia)	growth (MOLT-4 leukemia)	growth (SR leukemia)	growth (CAKI-1 renal)
CC/C(=C\c1ccc(N(C)C)cc1)c1nc2ccccc2c(=O)[nH]1	81.7%	88.3	102	86.3%	107	97.4	84.1	94.2%	152	-13.9% (active)	93	106	108%	51.1	93.4%	118%	110%	140%	77.4%	–
COc1cc(OC)c2sc(-c3ccc(-n4cncc4-c4ccc(N)cc4)cc3)nc2c1	62.6%	86.1	71.2	59.3%	67.7	56.6	96.6	62.7%	97.5	97.6%	70.3	76.1	49.2%	–	79.7%	-3.9% (active)	60.5%	46.9%	68.3%	76.4%
Cn1cnc([N+](=O)[O-])c1S(=O)(=O)Oc1ccc(Cl)cc1	-36.9% (active)	103	102	85.4%	90.8	95.4	78.7	45.2%	97.4	90.6%	102	94.5	-82% (active)	96.1	-70.8% (active)	–	-49.8% (active)	-0.321% (active)	25.3%	-65.1% (active)
CCOC(=O)C1=C(C)N2C(=NC3=C(CCC/C3=C\c3ccc(Cl)cc3)C2c2ccc(Cl)cc2)S1 (stereo unspecified)	-54.3% (active)	64.2	55.4	-100% (active)	24.3	40.8	54.7	-100% (active)	48.8	76.6%	64.6	58.1	53.9%	–	16.6%	3.17% (active)	-17% (active)	-3.87% (active)	-8.47% (active)	62.3%
